This is an account of results in PubChem BioAssay (NCATS).

Experiment [1] concerns the target Glucocorticoid receptor (Homo sapiens) (UniProt P04150). Nature of the experiment: qHTS assay for small molecule agonists of glucocorticoid receptor signaling (AID 588532; active means well fitted curve in the direction sought with a large enough effect in the signal ratio, with a control signal flat; the % refers to the signal ratio;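 further: 100% = dexamethasone at 0.1 µM and 0% = DMSO only wells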). The note with it: HeLa MMTV-bla, beta-lactamase ratio, agonist, 18 h; stronger effect = higher value; percent of dexamethasone control, DMSO zero. Summed up:
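Stimulation of a glucocorticoid response element-driven beta-lactamase gene was measured in HeLa cells. Responses were scaled between DMSO basal and 0.1 uM dexamethasone, then fitted for half-maximal stimulation.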
Background: In qHTS, concentration-response curves come from the screen itself.

A short description of experiment [2]: qHTS assay for environmental chemicals that activate the Aryl hydrocarbon Receptor (AhR) signaling pathway (AID 651777). Further: nearly all actives have a fitted effect of over 15% in size. Further: potency means the concentration at half of the fitted maximal effect. On activation: % of control where 0% means no effect. The note with it: 1A2-DRE human hepatoma cells, luciferase, 24 h; activation: stronger effect = higher value. The essentials:
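Following a 24 hr incubation with test chemicals at 37 C and 5% CO2, 1A2-DRE human hepatoma cells received One-Glo reagent; after 30 min at room temperature, luciferase output reflected CYP1A2 induction via AhR.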

Experiment [3] can be described thus: qHTS assay for small molecule agonists of the antioxidant response element (ARE) signaling pathway measured by Nrf2-dependant transcriptional activity (AID 720636; active means well fitted curve in the direction sought with a large enough effect in the repeat runs; an effect the other way counts as inactive or inconclusive;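 further: HepG2 cells with an ARE-driven luciferase reporter; % of control where 0% means no effect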). The note with it: ARE-luc HepG2, Nrf2 luciferase reporter, 16 h; series mostly up to 92.4 µM. Summed up:
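ONE-Glo luminescence, read 30 min after reagent addition at room temperature, reflected ARE reporter activity in HepG2 cells that had been incubated with compound for 16 hr at 37 C in 1% dialyzed FBS.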

A short description of experiment [4]: qHTS assay for cell viability of HEK293 cells (AID 743288). Further: nearly all actives have a fitted effect of over 50% in size. Further: potency means the concentration at half of the fitted maximal effect. The note with it: ATP luminescence (CellTiter-Glo), 18 h; max response: stronger effect = lower value. Summed up: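 ATP luminescence (CellTiter-Glo) reports metabolically competent cell number after parental HEK293 cells, 2,000/well, were treated with DMSO-dissolved compounds for 18 h at 37 C; reagent incubation 30 min, room temperature.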

Experiment [5] can be described thus: qHTS assay for cell viability of the p53RE-bla HCT-116 cell line (AID 743292). Further: nearly all actives have a fitted effect of over 55% in size. Further: potency means the concentration at half of the fitted maximal effect. The note with it: p53RE-bla HCT-116 viability, ATP luminescence, 16 h; series mostly up to 95 µM. The essentials:
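After plating at 4,000 cells per well and a 5 h rest at 37 C, HCT-116 cells carrying p53RE-bla received test chemicals in DMSO. Sixteen hours later at 37 C, CellTiter-Glo was added and luminescence recorded following 30 min at room temperature.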

Experiment [6] can be described thus: qHTS assay for small molecule activators of the human pregnane X receptor (PXR) signaling pathway (AID 720659; call rule not given here; further: 0% is about no effect). The note with it: DPX-2 HepG2 CYP3A4-luciferase, 24 h; series mostly up to 92.3 µM.
Experiment [7] addresses Thyroid hormone receptor beta (Homo sapiens) (UniProt P10828). Nature of the experiment: qHTS assay for small molecule agonists of thyroid hormone receptor beta signaling (AID 588545; calls by dose curve;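 further: 0% = DMSO only and 100% = 10 nM T3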). The note with it: TR-UAS-bla GripTite HEK 293, beta-lactamase ratio, agonist mode, 18 h; series mostly up to 76.7 µM. The essentials:
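TR-UAS-bla GripTite HEK 293 cells (2500/well, medium with 2% charcoal/dextran FBS) were treated in agonist mode for 18 h at 37 C, titrated. Beta-lactamase was read by CCF4 ratio after 2 h; normalized to 10 nM T3 (100%) and DMSO, Hill-fitted for EC50 and efficacy.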

Experiment [8] is described as follows: qHTS assay for small molecule activators of the p53 signaling pathway (AID 651743; active means well fitted activation curve with a large enough effect in the signal ratio, not every such curve was filed as active; the % refers to the signal ratio; further: potency means the concentration at half of the fitted maximal effect; on activation: % of control where 0% means no effect). The note with it: HCT-116 p53RE-bla, beta-lactamase FRET ratio, 16 h; activation: stronger effect = higher value. Summed up: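 Agonist-mode quantitative HTS in HCT-116 cells carrying a p53-response-element beta-lactamase reporter; 16 h compound treatment at 37 C, then FRET substrate loading for 2 h at room temperature and fluorescence read.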

The target of experiment [9] is Peroxisome proliferator-activated receptor alpha (Homo sapiens) (UniProt Q07869). The experiment can be described thus: qHTS assay for small molecule agonists of the peroxisome proliferator-activated receptor alpha (PPARalpha) signaling pathway (AID 651778). Further: % of control where 0% means no effect. The note with it: PathHunter PPARalpha complementation, chemiluminescence, 6 h; max response: stronger effect = higher value. Summed up: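 Cells plated at 2,000/well and held overnight at 37 C, 5% CO2, then compound added by pin tool for 6 hr; after PathHunter detection reagent and 60 min at room temperature, chemiluminescence from enzyme complementation was read.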
Chain of Peroxisome proliferator-activated receptor alpha (Homo sapiens) (Q07869 whole entry, looked up): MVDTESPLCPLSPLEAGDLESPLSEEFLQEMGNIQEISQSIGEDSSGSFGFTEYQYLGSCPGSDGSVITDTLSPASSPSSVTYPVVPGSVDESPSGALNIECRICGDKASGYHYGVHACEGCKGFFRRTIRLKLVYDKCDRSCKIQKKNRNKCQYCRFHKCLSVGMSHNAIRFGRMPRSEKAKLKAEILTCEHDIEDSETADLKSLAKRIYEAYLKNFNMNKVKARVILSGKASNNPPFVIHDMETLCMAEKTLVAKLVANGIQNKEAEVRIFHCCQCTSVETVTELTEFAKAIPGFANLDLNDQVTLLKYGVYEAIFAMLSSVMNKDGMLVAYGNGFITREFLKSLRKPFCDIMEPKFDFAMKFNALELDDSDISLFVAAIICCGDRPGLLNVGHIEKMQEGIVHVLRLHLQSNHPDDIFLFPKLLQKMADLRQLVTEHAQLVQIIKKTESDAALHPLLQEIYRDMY

Experiment [10] deals with Peroxisome proliferator-activated receptor gamma (Homo sapiens) (UniProt P37231). Nature of the experiment: qHTS assay for small molecule agonists of peroxisome proliferator-activated receptor gamma signaling (AID 588536; active means well fitted curve in the direction sought with a large enough effect in the signal ratio, with a control signal flat, not every such curve was filed as active; the % refers to the signal ratio;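 further: 0% = DMSO basal wells and 100% = rosiglitazone at 2 µM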). The note with it: HEK293 PPARg-UAS-bla, beta-lactamase ratio, 16 h, percent of rosiglitazone response, DMSO as zero; series mostly up to 76.7 µM. The essentials:
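This is an agonist-mode beta-lactamase reporter assay in HEK293 PPAR-gamma-UAS-bla cells with 1% charcoal/dextran FBS. Compound titrations ran 16 h at 37 C before CCF4 detection. EC50 and efficacy are Hill fits scaled to 2 uM rosiglitazone (100%) and DMSO basal.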

Experiment [11] concerns the target Vitamin D3 receptor (Homo sapiens) (UniProt P11473). Nature of the experiment: qHTS assay for small molecule antagonists of vitamin D receptor signaling (AID 588541; calls by dose curve;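 further: receptor activated by calcitriol during compound treatment; on the % scale 0 is the no-effect control and ±100 the full control effect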). The note with it: HEK293T VDR-UAS-bla, beta-lactamase ratio, antagonist mode; series mostly up to 76.7 µM. The essentials:
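VDR-UAS-bla HEK293T cells (2000/well, 2% charcoal-stripped FBS) were treated with titrated compounds plus 1-alpha,25-dihydroxyvitamin D3 (50 nM or 3 nM final) for 16 h at 37 C. CCF4 beta-lactamase fluorescence was read; Hill fits gave IC50.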

Experiment [12] shares this target. Nature of the experiment: qHTS assay for small molecule agonists of vitamin D receptor signaling (AID 588543; calls by dose curve;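 further: 0% = DMSO basal and 100% = reference agonist control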). The note with it: HEK293T VDR-UAS-bla, beta-lactamase ratio, 16 h; series mostly up to 76.8 µM. The essentials:
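β-lactamase reporter, VDR-UAS-bla HEK293T, agonist mode. Cells plated 5 h at 37 °C, compound titration 16 h at 37 °C, CCF4 dye 2 h RT, ratio 460/530 nm. Hill fit → EC50, efficacy vs 50 nM 1α,25-(OH)2D3.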

A short description of experiment [13]: qHTS assay for small molecule antagonists of retinoid X receptor alpha signaling (AID 588546; active means well fitted inhibition curve with a large enough effect in the signal ratio, with a control signal flat, not every such curve was filed as active; the % refers to the signal ratio;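 further: cells stimulated with 9-cis-retinoic acid as agonist; on the % scale 0 is the no-effect control and ±100 the full control effect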). The note with it: HEK293T RXRa-UAS-bla, beta-lactamase ratio, antagonist mode; measured here: W530 green channel, cytotoxicity proxy. The essentials: (§1)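 Beta-lactamase reporter inhibition, read as CCF4 fluorescence ratio (ex 405, em 460/530 nm) after 2 h at RT. HEK293T UAS-bla cells, 2500/well, were stimulated with 9-cis-RA at 500 or 100 nM final alongside test compound for 18 h at 37 C.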

The target in experiment [14] is Retinoic acid receptor RXR-alpha (Homo sapiens) (UniProt P19793). The description is as above. The note with it: HEK293T RXRa-UAS-bla, beta-lactamase ratio, antagonist mode. Summed up: as §1
Chain of Retinoic acid receptor RXR-alpha (Homo sapiens) (P19793 whole entry, looked up): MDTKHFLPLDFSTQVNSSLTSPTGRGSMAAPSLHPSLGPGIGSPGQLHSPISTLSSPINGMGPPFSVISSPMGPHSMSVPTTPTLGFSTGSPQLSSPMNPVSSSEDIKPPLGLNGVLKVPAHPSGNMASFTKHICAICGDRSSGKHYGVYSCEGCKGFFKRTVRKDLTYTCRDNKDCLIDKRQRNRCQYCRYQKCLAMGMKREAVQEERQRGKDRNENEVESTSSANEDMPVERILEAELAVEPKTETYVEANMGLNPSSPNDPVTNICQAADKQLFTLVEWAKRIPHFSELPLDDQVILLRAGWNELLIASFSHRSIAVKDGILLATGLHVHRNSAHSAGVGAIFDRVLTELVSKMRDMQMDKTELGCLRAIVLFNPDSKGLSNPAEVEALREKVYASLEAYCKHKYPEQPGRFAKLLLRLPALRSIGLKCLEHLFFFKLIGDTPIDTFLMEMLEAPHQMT
The target in experiment [15] is Thyroid hormone receptor beta (Homo sapiens) (UniProt P10828). The experiment can be described thus: qHTS assay for small molecule antagonists of thyroid hormone receptor beta signaling (AID 588547; active means well fitted inhibition curve with a large enough effect in the signal ratio, with a control signal flat, not every such curve was filed as active; the % refers to the signal ratio;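 further: cells stimulated with 0.4 nM T3 agonist during compound exposure; on the % scale 0 is the no-effect control and ±100 the full control effect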). The note with it: TR-UAS-bla HEK293, beta-lactamase ratio, antagonist mode, 18 h. The essentials: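 TR-UAS-bla GripTite HEK293 cells in 2% charcoal/dextran FBS medium were preincubated 4 h at 37 C, given compound (0.59 nM to 92 uM) plus 0.4 nM T3 (final) for 18 h, then CCF4 for 2 h at RT; Hill fit gave IC50.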
Chain of Thyroid hormone receptor beta (Homo sapiens) (P10828 whole entry, looked up): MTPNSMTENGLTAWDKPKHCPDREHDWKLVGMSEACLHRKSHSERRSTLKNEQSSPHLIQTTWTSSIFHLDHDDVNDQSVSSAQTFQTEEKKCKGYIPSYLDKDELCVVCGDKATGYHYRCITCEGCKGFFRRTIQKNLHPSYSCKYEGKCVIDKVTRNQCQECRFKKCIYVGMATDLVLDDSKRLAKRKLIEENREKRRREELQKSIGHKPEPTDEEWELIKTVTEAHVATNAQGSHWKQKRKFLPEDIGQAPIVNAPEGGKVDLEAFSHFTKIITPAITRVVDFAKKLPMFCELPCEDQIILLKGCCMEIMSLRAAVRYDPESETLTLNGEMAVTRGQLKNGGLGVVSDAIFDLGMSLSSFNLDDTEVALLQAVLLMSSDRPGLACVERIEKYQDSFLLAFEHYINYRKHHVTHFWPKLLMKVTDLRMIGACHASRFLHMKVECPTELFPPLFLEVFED

The nature of experiment [16]: qHTS assay for small molecule agonists of the antioxidant response element (ARE) signaling pathway measured by Nrf2-dependant transcriptional activity - cell viability counter screen (AID 720653; active means well fitted curve in the direction sought with a large enough effect in the repeat runs; an effect the other way counts as inactive or inconclusive; further: on the % scale 0 is the no-effect control and ±100 the full control effect). The note with it: ARE-bla HepG2 viability, CellTiter-Glo ATP luminescence, 16 h; max response: stronger effect = lower value. The essentials: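 ARE-bla HepG2 cells (2,000/well) rested 5 hrs at 37C/5% CO2, then exposed to compounds in DMSO for 16 hrs. Viability was read in the same wells as intracellular ATP by luminescence, 30 min at room temperature after reagent addition.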

Experiment [17] deals with Nuclear receptor subfamily 1 group I member 2 (Rattus norvegicus) (UniProt Q9R1A7). Nature of the experiment: qHTS assay for small molecule activators of the rat pregnane X receptor (rPXR) signaling pathway (AID 651751; call rule not given here; further: 0% is about no effect). The note with it: rPXR reporter cells, luciferase (One-Glo), 24 h.
Chain of Nuclear receptor subfamily 1 group I member 2 (Rattus norvegicus) (Q9R1A7 whole entry, looked up): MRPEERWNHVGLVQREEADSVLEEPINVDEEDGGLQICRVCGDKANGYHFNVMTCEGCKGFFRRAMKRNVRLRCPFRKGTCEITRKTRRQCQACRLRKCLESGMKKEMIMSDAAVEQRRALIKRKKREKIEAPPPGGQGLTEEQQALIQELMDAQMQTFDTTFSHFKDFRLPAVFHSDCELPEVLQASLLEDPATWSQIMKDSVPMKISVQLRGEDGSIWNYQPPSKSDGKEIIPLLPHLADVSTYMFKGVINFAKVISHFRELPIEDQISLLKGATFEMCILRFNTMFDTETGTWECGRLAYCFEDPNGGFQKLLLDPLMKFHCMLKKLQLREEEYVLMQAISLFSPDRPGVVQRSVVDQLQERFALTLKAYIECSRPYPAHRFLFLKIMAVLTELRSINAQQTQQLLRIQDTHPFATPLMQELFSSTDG
Experiment [18] is described as follows: qHTS assay for small molecule antagonists of peroxisome proliferator-activated receptor delta signaling (AID 588535; active means well fitted inhibition curve with a large enough effect in the signal ratio, with a control signal flat, not every such curve was filed as active; the % refers to the signal ratio;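 on max response: cells co-treated with a PPAR-delta agonist as stimulator during compound exposure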). The note with it: HEK293T PPARd-UAS-bla, beta-lactamase FRET ratio, 18 h; 460 nm channel. The essentials:
(§2)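 Inhibition of PPAR-delta response element-driven beta-lactamase expression is measured in HEK293T cells exposed to a compound titration series for 18 hrs at 37 C. Half-maximal inhibition comes from Hill equation fitting.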

Experiment [19] deals with Peroxisome proliferator-activated receptor delta (Homo sapiens) (UniProt Q03181). The description is as above. The note with it: HEK293T PPARd-UAS-bla, beta-lactamase FRET ratio, 18 h; series mostly up to 76.7 µM. The essentials:
as §2

The nature of experiment [20]: qHTS assay for small molecule agonists of retinoid X receptor alpha signaling (AID 588544). The note with it: HEK293T RXRa-UAS-bla, beta-lactamase reporter, 18 h; 530 nm emission.

Structures are written as SMILES. “And” between values parts separate entries of the source, which are not always exact repeats. Identical values can stand only once. Inconclusive results are not listed. The source made the active and inactive calls. Unless noted, the call rests on the fitted dose curve; in most records, active means well fitted curve in the direction sought with a large enough effect; inconclusive means small, poorly fitted or top-dose-only effect, or another doubt; inactive means no such curve, though single readings can be large; an effect the other way counts as inactive or inconclusive.

Chain of Vitamin D3 receptor (Homo sapiens) (P11473 whole entry, looked up): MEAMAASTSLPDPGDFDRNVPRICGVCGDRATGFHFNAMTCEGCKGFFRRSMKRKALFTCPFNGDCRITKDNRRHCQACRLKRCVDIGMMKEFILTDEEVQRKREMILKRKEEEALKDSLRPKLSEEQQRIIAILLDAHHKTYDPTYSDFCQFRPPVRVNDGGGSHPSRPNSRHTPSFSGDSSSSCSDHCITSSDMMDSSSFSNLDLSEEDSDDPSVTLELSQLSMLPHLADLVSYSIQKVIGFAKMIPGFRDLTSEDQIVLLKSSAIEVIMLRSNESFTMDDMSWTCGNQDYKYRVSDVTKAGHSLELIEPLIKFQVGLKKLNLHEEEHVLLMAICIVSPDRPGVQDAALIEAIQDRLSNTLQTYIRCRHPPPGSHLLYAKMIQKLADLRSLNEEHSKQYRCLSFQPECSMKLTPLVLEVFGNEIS
Chain of Peroxisome proliferator-activated receptor delta (Homo sapiens) (Q03181 whole entry, looked up): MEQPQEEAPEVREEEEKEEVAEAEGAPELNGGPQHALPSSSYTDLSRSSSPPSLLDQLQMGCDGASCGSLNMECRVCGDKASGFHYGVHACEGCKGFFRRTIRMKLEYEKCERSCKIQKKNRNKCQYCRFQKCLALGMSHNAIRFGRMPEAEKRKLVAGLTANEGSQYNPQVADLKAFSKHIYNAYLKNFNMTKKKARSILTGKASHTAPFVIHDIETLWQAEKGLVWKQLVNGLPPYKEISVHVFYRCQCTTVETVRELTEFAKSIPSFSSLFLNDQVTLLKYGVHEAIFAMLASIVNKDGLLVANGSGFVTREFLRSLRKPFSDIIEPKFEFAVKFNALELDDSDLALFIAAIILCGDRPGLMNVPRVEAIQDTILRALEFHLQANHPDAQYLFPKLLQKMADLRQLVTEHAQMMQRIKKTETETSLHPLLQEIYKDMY
Chain of Glucocorticoid receptor (Homo sapiens) (P04150 whole entry, looked up): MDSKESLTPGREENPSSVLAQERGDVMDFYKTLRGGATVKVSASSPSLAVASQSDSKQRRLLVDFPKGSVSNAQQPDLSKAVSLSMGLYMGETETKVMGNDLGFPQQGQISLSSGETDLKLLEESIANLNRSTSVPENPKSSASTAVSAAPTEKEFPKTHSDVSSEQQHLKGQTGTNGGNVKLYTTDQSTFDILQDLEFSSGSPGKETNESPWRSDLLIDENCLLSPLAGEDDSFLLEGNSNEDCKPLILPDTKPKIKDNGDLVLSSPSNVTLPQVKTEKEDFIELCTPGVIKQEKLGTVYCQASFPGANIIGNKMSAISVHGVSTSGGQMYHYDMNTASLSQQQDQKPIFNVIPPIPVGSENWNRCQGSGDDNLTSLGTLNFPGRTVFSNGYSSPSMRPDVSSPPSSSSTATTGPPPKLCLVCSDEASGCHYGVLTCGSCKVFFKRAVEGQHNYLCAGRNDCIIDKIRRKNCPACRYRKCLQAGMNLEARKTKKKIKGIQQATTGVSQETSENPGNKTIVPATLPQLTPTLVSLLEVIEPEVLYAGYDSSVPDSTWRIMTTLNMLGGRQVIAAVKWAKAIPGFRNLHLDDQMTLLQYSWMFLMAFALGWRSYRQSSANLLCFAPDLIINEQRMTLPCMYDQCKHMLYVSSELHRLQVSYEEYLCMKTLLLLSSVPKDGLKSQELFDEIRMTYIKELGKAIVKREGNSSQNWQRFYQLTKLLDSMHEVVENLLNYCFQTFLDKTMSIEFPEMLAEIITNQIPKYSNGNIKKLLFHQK
Chain of Peroxisome proliferator-activated receptor gamma (Homo sapiens) (P37231 whole entry, looked up): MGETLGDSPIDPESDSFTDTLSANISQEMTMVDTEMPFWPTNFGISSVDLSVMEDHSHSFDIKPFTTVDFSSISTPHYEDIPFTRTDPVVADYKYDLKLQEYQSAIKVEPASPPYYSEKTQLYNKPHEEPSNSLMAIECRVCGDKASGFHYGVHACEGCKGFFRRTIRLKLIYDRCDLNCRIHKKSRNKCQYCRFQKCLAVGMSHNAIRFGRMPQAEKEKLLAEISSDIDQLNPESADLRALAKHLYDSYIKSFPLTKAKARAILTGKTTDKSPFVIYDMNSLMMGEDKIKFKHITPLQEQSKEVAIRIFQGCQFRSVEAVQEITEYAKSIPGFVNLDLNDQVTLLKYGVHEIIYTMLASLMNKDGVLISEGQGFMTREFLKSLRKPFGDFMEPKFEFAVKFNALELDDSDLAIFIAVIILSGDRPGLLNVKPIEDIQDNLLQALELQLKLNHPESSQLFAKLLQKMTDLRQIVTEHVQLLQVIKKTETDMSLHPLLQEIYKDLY

Regarding `CC[C@H](C)C1O[C@]2(C=C[C@@H]1C)C[C@@H]1C[C@@H](C/C=C(\C)[C@@H](O[C@H]3C[C@H](OC)[C@@H](O[C@H]4C[C@H](OC)[C@H](NC(C)=O)[C@H](C)O4)[C@H](C)O3)[C@@H](C)/C=C/C=C3\CO[C@@H]4[C@H](O)C(C)=C[C@@H](C(=O)O1)[C@]34O)O2` (stereo partly specified), the figures for the activation in [1] and in experiment [2] were -14.6% (inactive) and -11.2% (inactive), respectively. Besides, the Potency entry in experiment [3] was “inactive”. The Potency in [4] is 44.7 µM (active); in experiment [5], 14.1 µM (active). Besides, the molecule was called inactive in [6].

Take `O=C(Nc1ccccc1)c1cc(Cl)ccc1O`: the Potency entry in [7] was “inactive”. Also, the Potency in [8] was 10 µM (active); in [2], 15.8 µM (active); in experiment [5], 35.5 µM (active). Moreover, the max response in experiment [9] is 0.537% (inactive). For the same molecule, the molecule was called inactive in experiment [6].

In the case of `CC[C@H]1O[C@]2(CC[C@@H]1C)C[C@@H]1C[C@@H](C/C=C(\C)C[C@@H](C)/C=C/C=C3CO[C@@H]4[C@H](O)C(C)=C[C@@H](C(=O)O1)[C@]34O)O2`, the activation in experiment [2] is -11.9% (inactive). Moreover, the Potency entry in experiment [3] is “inactive”. In [5], the Potency is 31.6 µM (active).

As for `CCCOC(=O)NCCCN(C)C`, the outcome in experiment [10], in experiment [12] and in experiment [6] was inactive. Further, the Potency result in [11], in experiment [7], in experiment [3] and in experiment [5] was “inactive” each time. Further, the max response is -8.13% in [13]; 1.48% (inactive) in experiment [14]; -0.73% (inactive) in [9]; -5.96% (inactive) in [16]; -0.93% (inactive) in experiment [4]; 8.36% (inactive) in experiment [17]. Further, in [15], the activity change % (negative = inhibition) was 1.87% (inactive). The activation in [8] is -1.96% (inactive); in experiment [2], 2.96% (inactive).

In the case of `CCNc1nc(N)nc(Cl)n1`, the max response in [18] was 34.2%; in [20], -5.45% and -6.57%; in [13] it was -17.5% and -16.5%; in experiment [14], 7.29% (inactive) and -4.52% (inactive); in experiment [9], -2.09% (inactive) and -1.78% (inactive); in experiment [16] it was -7.89% (inactive) and -3.73% (inactive). Moreover, the max response in experiment [4] is -4.19% (inactive) and 3.18% (inactive); in [17] it was -3.95% (inactive) and -0.52% (inactive). Also, the Potency result in experiment [19], in experiment [11], in experiment [7], in [3] and in experiment [5] was “inactive” in each case. Besides, the activity change % (negative = inhibition) in experiment [15] is -8.97% (inactive). Also, in [8], the activation was -2.48% (inactive) and -1.49% (inactive).

Take `CC(C)CCCCCCc1ccc(OCCOCCO)cc1`: the max response in experiment [20] is -48.7%; in [16], -4.66% (inactive); in experiment [17] it was -16.1% (inactive). Also, the activation in experiment [2] is -9.42% (inactive). In [3], the Potency entry is “inactive”.

Turning to `Brc1ccc(Oc2ccc(Br)cc2)cc1`, the max response was 0.317% in experiment [18]; -2.23% in [13]; 3.5% (inactive) in experiment [14]; 4.27% (inactive) in experiment [9]; -9.27% (inactive) in [16]; -10% (inactive) in experiment [4]. Further, the max response in [17] is -1.1% (inactive). Moreover, the Potency result in experiment [19], in experiment [7], in [3] and in experiment [5] was “inactive” in each case. The result in experiment [12] and in experiment [6] was inactive. Moreover, in experiment [15], the activity change % (negative = inhibition) was 11% (inactive). Besides, the activation in [8] is 0.901% (inactive).
